Screening results: PubChem BioAssay, National Center for Advancing Translational Sciences (NCATS)
LMNA splice mod = qHTS Assay for Modulators of Lamin A Splicing | Potency, µM (titrated, usually from 46.1 µM), for inactives: at the top dose ratio change, negative = inhibition, usual class: inhibitors | 0.01% of 200,000 active | HeLa LMNA splicing GFP/RFP minigene ratio, 48 h | AID 1487, 2009; active = well fitted inhibition curve with a large enough effect in the signal ratio, with a control signal flat, not every such curve was filed as active; inconclusive = small, poorly fitted or top-dose-only effect, or effect the other way, or a change in a side signal; the % refers to the signal ratio; also: potency is read from the fitted curve at half-maximal effect; % is scaled to controls: 0 for no effect and ±100 for the full control effect
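S3 HeLa cells stably expressing lamin A-EGFP splicing minigene plus DsRed2, 600 cells/well, 48 h compound exposure at 37C. Laser-scanning cytometry; analysed as GFP (500-530 nm)/RFP (575-640 nm) total intensity ratio; 0.5% DMSO vehicle.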
Tau fibril FP = qHTS for Inhibitors of Tau Fibril Formation, Fluorescence Polarization; Microtubule-associated protein tau (Homo sapiens), P10636; K18 P301L tau heparin fibrillization, Alexa594 FP, 6 h; 0.39% of 280,000 active; AID 1468, 2008; Potency, µM (series often up to 57.7 µM), without a hit: at the highest dose activity, negative = inhibition, most hits filed as inhibitors; also: potency is read from the fitted curve at half-maximal effect; % is scaled to controls: 0 for no effect and ±100 for the full control effect; nearly all actives have a fitted effect of over 55% in size
Target sequence (P10636 561-689 P618L limits assumed): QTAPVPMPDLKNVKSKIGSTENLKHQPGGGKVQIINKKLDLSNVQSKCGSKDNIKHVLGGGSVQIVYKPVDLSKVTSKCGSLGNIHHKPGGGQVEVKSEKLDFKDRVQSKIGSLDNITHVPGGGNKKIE
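Steps: dispense K18 P301L tau (15 uM plus 0.24 uM Alexa 594 tracer, final) in pH 7 sodium acetate; add compound; add heparin (20 uM final); incubate 6 hr, 37 C; add ThT (30 uM final); after 1 hr ambient, read FP.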
KDM4E inh = qHTS Assay for Inhibitors of Human Jumonji Domain Containing 2E (JMJD2E); Potency, µM (series often up to 57.1 µM), for the others: at the top dose activity change, negative = inhibition, hits mostly inhibitors; JMJD2E catalytic domain, FDH-coupled NADH fluorescence (FDH is formaldehyde dehydrogenase); Lysine-specific demethylase 4E (Homo sapiens), B2RXH2; 1.6% of 230,000 active; AID 2147, 2009; active = well fitted inhibition curve with a large enough effect, not every such curve was filed as active; inconclusive = small, poorly fitted or top-dose-only effect, or another doubt; inactive = no such curve, though single readings can be large or run the other way;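 also: potency is read from the fitted curve at half-maximal effect; 0% = wells with enzyme and -100% = buffer wells without enzyme; nearly all actives have a fitted effect of over 50% in size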
Tau fluor cs = Counterscreen qHTS for Inhibitors of Tau Fibril Formation, Fluorescence Polarization; tau K18 P301L Alexa594 fluorescence, heparin fibrillization; 0.93% of 280,000 active; Potency, µM (doses to about 57.7 µM), inactives show at the highest dose activity change, negative = decrease; also: potency is read from the fitted curve at half-maximal effect; % is scaled to controls: 0 for no effect and ±100 for the full control effect; nearly all actives have a fitted effect of over 55% in size
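Human K18 P301L tau (15 uM unlabeled plus 0.24 uM Alexa 594-labeled, final) in 100 mM sodium acetate pH 7 was mixed with compound and 20 uM heparin and incubated 6 hr at 37 C.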
CBFb-RUNX1 inh = qHTS Assay for Compounds Blocking the Interaction Between CBF-beta and RUNX1 for the Treatment of Acute Myeloid Leukemia | Runt-related transcription factor 1 (Homo sapiens) + Core-binding factor subunit beta … | AlphaScreen CBFb-His/RUNX1-biotin binding, biochemical | Potency, µM (doses to about 59.8 µM), inactives show top-dose activity, negative = inhibition, most hits filed as inhibitors | 230,000 tested, under 10 active | AID 1477, 2009; also: % of control where 0% means no effect
Target sequence (Q01196 whole entry, looked up): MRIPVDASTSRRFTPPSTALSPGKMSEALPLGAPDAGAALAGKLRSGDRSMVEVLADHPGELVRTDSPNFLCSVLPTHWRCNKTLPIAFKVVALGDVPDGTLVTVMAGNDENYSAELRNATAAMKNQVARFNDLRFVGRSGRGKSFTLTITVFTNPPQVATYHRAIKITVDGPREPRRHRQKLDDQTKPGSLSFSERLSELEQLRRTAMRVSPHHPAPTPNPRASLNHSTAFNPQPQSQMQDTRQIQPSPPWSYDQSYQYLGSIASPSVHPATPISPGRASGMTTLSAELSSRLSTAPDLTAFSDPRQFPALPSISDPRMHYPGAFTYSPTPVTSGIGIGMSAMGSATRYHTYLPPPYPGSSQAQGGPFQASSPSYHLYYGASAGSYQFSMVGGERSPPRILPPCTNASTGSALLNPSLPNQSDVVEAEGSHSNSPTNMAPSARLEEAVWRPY
Target sequence (Q13951 whole entry, looked up): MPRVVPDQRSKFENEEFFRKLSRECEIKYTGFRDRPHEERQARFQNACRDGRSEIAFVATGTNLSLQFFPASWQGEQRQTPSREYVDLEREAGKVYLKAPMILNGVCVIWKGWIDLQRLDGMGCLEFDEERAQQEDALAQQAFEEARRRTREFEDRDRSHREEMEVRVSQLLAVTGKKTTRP
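Interaction loss through any mechanism counts as activity. Pre-formed complex of His-CBF-beta and biotin-RUNX1 (30 nM apiece) is incubated with compound 15 min, then with 50 ng nickel and 50 ng streptavidin beads for 90 min before AlphaScreen detection.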
Tau ThT inhib = qHTS for Inhibitors of Tau Fibril Formation, Thioflavin T Binding. 2.1% of 270,000 active. Microtubule-associated protein tau (Homo sapiens), P10636. Potency, µM (series often up to 57.4 µM), inactives show at the top dose activity, negative = inhibition, hits mostly inhibitors. AID 1460, 2008. recombinant tau K18 P301L (four-repeat tau fragment), heparin-induced fibrillization, ThT fluorescence; also: potency is read from the fitted curve at half-maximal effect; % is scaled to controls: 0 for no effect and ±100 for the full control effect; nearly all actives have a fitted effect of over 55% in size
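Heparin-induced fibrillization of the P301L-mutant K18 repeat-domain fragment of human tau was followed by ThT binding in quantitative high-throughput format.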
Numbers without * were called inactive; ? = inconclusive; . = not tested or not shown; ! = not confirmed by another sample; [ ] = remark or other dose. A selection: hits, their analogues and other compounds. The true share with any hit is near 3.2%. Unless noted, calls follow the shape of the dose curve; as a rule, active = well fitted curve in the direction sought with a large enough effect; inconclusive = small, poorly fitted or top-dose-only effect, or another doubt; inactive = no such curve, though single readings can be large; an effect the other way counts as inactive or inconclusive.

SMILES | LMNA splice mod | Tau fibril FP | KDM4E inh | Tau fluor cs | CBFb-RUNX1 inh | Tau ThT inhib
COc1ccc(Cl)cc1-c1ccc(C(=O)O)o1 | . | 5%[126 µM] | . | 0%[126 µM] | 12%[89.1 µM] | -5%[126 µM]
COc1cc(CNC(C)(C)CO)cc(Br)c1OCc1ccc(Cl)cc1 | -7% | -1% | -12% | -10% | 2% | -13%
CCc1ccc(-n2c(=O)c3c4c(sc3n(CC(=O)NC(C)CC)c2=O)CCCC4)cc1 (stereo unspecified) | . | 4% | . | 3% | . | 5%
Brc1ccc(CSc2nnc(Cc3c[nH]c4ccccc34)o2)cc1 | ? | -6% | -10% | 14µM*[quencher] | -4% | ?
O=C(CSc1nc2c([nH]c3ccccc32)c(=O)n1-c1ccccc1F)Nc1cccc(C(F)(F)F)c1 | ? | ? | . | ? | . | 1%
C/C(=N\NC(=O)c1ccc(O)cc1)c1ccc(N2CCOCC2)cc1 | . | -6% | 14% | -3% | 18% | ?
Cc1ccc(C2=CC(C)(c3ccc(C)cc3)Nc3nc(C(F)(F)F)nn32)cc1 (stereo unspecified) | ? | -11% | -2% | -16% | 5% | -15%
CCc1nn2c(=O)cc(COc3ccc(/C=C4\C(=N)N5N=C(C)SC5=NC4=O)cc3)nc2s1 | . | 0% | ? | -17% | -4% | 13µM*
O=C(NCCC1=CCCCC1)c1ccc2c(c1)N(Cc1ccccc1)C(=O)c1ccccc1S2(=O)=O | . | ? | . | ? | . | -9%
NC(=O)CC(O)c1cccc(Cl)c1 (stereo unspecified) | 9% | -9% | -3% | 1% | 4% | 1%
Oc1[nH]c2ccc(Br)cc2c1N=NC(=S)Nc1ccc(F)cc1 | . | -3%[0.0958 µM] | -12% | 7%[0.0958 µM] | -24% | .
CCOc1ccc2nc(N=NC3=C(O)CC(C)(C)CC3=O)sc2c1 | . | -8% | 22µM* | -23% | . | 14µM*
OCl | ? | . | . | . | 1%[21.7 µM] | .
COc1ccc(-c2nnc3n2N=C(c2ccc(OC)c(OC)c2)CS3)cc1 | . | . | . | . | 8% | .
CC(=O)Nc1ccc(S(=O)(=O)NC2=C(N3CCN(c4ccc(F)cc4)CC3)C(=O)c3ccccc3C2=O)cc1 | 11µM* | ? | ? | 13µM*[quencher] | ? | 5.6µM*
CCOC(=O)c1ccc(NC(=O)CSc2nnc(CNc3ccc(OC)cc3)n2C)cc1 | -1% | ? | ? | -28% | -7% | 14µM*
COc1cc(/C=N/NC(=O)c2ccc(CN(C)S(=O)(=O)c3ccc(C)cc3)cc2)ccc1O | 1%[46 µM] | 6% | 1% | 16µM*[quencher] | 7% | ?
CCOC(=O)C1=C(C)N(c2ccccc2)C(=O)/C1=C\c1cccs1 | 2% | -11% | -4% | -20% | -6% | ?
O=C(N/N=C\c1ccc(-c2ccccc2[N+](=O)[O-])o1)C1COc2ccccc2O1 (stereo unspecified) | ? | ? | -1% | ? | -22% | 13µM*
O=C(CCC(=O)Nc1cccc(Cl)c1)N/N=C/c1cc([N+](=O)[O-])ccc1O | ? | -2% | 18µM* | ? | -25% | ?
COCCN=c1scc(-c2ccco2)n1/N=C/c1ccc(O)c(O)c1O | -2%[46 µM] | 25µM* | 22µM* | ? | . | 13µM*
CCOc1ccc2nc(Cl)c(C3CC(c4ccco4)=NN3S(=O)(=O)c3ccccc3)cc2c1 (stereo unspecified) | 2% | -10% | ? | -4% | -16% | 9%
COc1ccc(Br)cc1C1Sc2ccccc2NC2=C1C(=O)c1ccccc12 (stereo unspecified) | . | -16% | . | ? | . | ?
COc1cc(C(=O)OCc2cc(=O)n3nc(C4CCCCC4)sc3n2)cc(OC)c1OC | -22%[46 µM] | 2% | . | 7% | . | -13%
COc1ccc(Nc2nc(N)nc(CSC(=S)N3CCCCC3)n2)cc1 | . | 6% | -4% | ? | -15% | -18%
SMILES | LMNA splice mod | Tau fibril FP | KDM4E inh | Tau fluor cs | CBFb-RUNX1 inh | Tau ThT inhib
CCc1ccc(NC(=O)Cn2cnc3nc4c(cc3c2=O)CCCC4)cc1 | 20%[46 µM] | -7% | . | -2% | . | 8%
CC(/C=C1\SC(=O)N(CC(=O)Nc2cccc(O)c2)C1=O)=C\c1ccccc1 | ? | 16µM* | -8% | 6.3µM*[quencher] | -6% | -27%
COc1ccc(NC(=O)Cn2c(=O)n(-c3cc(C)cc(C)c3)c(=O)c3oc4ccccc4c32)cc1OC | . | 7% | . | -28% | . | -3%
Cc1ccc(NC(=O)NCC2CCN(Cc3cccc(Cl)c3)CC2)c(Cl)c1 | . | 1% | 5% | -14% | -4% | -5%
Cc1ccc2ccc(C(Nc3ccccn3)c3ccccc3)c(O)c2n1 (stereo unspecified) | ? | 6% | ? | -19% | -21% | ?
Cc1ccc2c(CC(=O)Nc3ccc(S(=O)(=O)N4CCCCC4C)cc3)coc2c1 (stereo unspecified) | . | ? | . | ? | . | 8%
N#CC(C#N)=C(N)/C(C#N)=C/c1ccc2[nH]ccc2c1 | . | -13% | . | ? | 1% | 14µM*
COc1ccc(NC(=O)Cn2c(=O)oc3cc(S(=O)(=O)NC(C)C)ccc32)cc1OC | ? | -2% | . | -7% | . | -7%
Cc1nc(NC(=O)c2ccccc2)sc1-c1csc(Nc2cccc(Cl)c2)n1 | 23% | ? | ? | 11µM*[quencher] | 2% | 7.9µM*
COc1ccc(CCNCC(=O)Nc2ccc(C)c(S(=O)(=O)N(C)C)c2)cc1 | 9%[46 µM] | 0% | 28µM* | -7% | 5% | -4%
CC1(C)CC(NC(=O)c2ccccc2C(=O)NC2CC(C)(C)NC(C)(C)C2)CC(C)(C)N1 | . | -5% | 9% | -6% | 3% | -9%
N#Cc1nc(-c2ccco2)oc1N1CCC(C(N)=O)CC1 | 1% | -5% | 3.5µM* | -8% | 2% | -2%
COc1cccc(NC(=O)Nc2nnc(N3C(C)CCCC3C)s2)c1 (stereo unspecified) | . | ? | -5% | 10µM*[quencher] | -5% | ?
CCCc1ccc(OCC(=O)Nc2scc(-c3cccs3)c2C(=O)OC)cc1 | 3%[46 µM] | ? | . | -23% | . | 22µM*
COCc1cc(C)nc(OCC(=O)N/N=C/c2ccc(O)cc2O)c1C#N | . | -3% | 25µM* | -11% | ? | -11%
COc1cc(OC)c(NC(=S)Nc2cccc(C(C)=O)c2)cc1Cl | 4% | 0% | -1% | ? | -6% | ?
